In PubChem BioAssay AID1159580 (chemical genetic matrix, 2015):
The whole screen tested about 5,500 compounds, of which about 2,000 (36%) were called active. Roughly 18% stayed inconclusive and do not appear here. No stated cut-off is given here; in the data, active means normalized growth mostly below about 0.91 (no sharp cut-off); inconclusive means no clear call, values can overlap the other calls; inactive means mostly above about 0.92. This is one part of the list.

Test: chemical genetic growth profiling, strain panel (AID 1159580);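 further: tested at 20 µM; growth read once vehicle control cultures reached saturation at 30 °C; 1 = growth at the plate median or of vehicle wells; lower values mean less growth of the strain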
Conditions: growth OD

Measured: normalized growth

Cn1c(=O)[nH]c(=O)c2[nH]cnc21
inactive: S. cerevisiae deletion strains, locus YJR075W, strain HOC1, hits give low values 0.995 | S. cerevisiae deletion strains, locus YKL009W, strain mrt4, hits give low values 0.998 | S. cerevisiae deletion strains, locus YKL068W, hits give low values 0.97 | S. cerevisiae deletion strains, locus YKL085W, strain MDH1 (second series), hits give low values 0.976 | S. cerevisiae deletion strains, locus YKL085W, strain MDH1, hits give low values 0.976 | S. cerevisiae deletion strains, locus YKL160W, strain elf1, hits give low values 1 | S. cerevisiae deletion strains, locus YKL190W, strain CNB1, hits give low values 0.995 | S. cerevisiae deletion strains, locus YKR001C, strain vps1, hits give low values 0.987 | S. cerevisiae deletion strains, locus YKR026C, strain gcn3, hits give low values 0.984 | S. cerevisiae deletion strains, locus YKR091W, strain srl3, hits give low values 0.992 | S. cerevisiae deletion strains, locus YLL001W, strain dnm1, hits give low values 1.01 | S. cerevisiae deletion strains, locus YLL026W, hits give low values 1 | S. cerevisiae deletion strains, locus YLL041C, strain sdh2, hits give low values 1 | S. cerevisiae deletion strains, locus YLR027C, strain aat2, hits give low values 0.974 | S. cerevisiae deletion strains, locus YLR039C, strain RIC1, hits give low values 0.974 | S. cerevisiae deletion strains, locus YLR058C, strain SHM2, hits give low values 0.988 | S. cerevisiae deletion strains, locus YLR102C, strain apc9, hits give low values 0.972 | S. cerevisiae deletion strains, locus YLR113W, strain HOG1, hits give low values 0.998 | S. cerevisiae deletion strains, locus YLR221C, strain rsa3, hits give low values 1.01 | S. cerevisiae deletion strains, locus YLR258W, strain gsy2, hits give low values 0.999 | S. cerevisiae deletion strains, locus YLR262C, strain YPT6 (second series), hits give low values 0.976 | S. cerevisiae deletion strains, locus YLR262C, strain YPT6, hits give low values 1.01 | S. cerevisiae deletion strains, locus YLR268W, strain sec22, hits give low values 0.956 | S. cerevisiae deletion strains, locus YLR320W, strain mms22, hits give low values 0.987 | S. cerevisiae deletion strains, locus YLR330W, strain CHS5, hits give low values 0.991 | S. cerevisiae deletion strains, locus YLR342W, strain FKS1 (second series), hits give low values 1.01 | S. cerevisiae deletion strains, locus YLR342W, strain FKS1, hits give low values 1.01 | S. cerevisiae deletion strains, locus YLR357W, strain rsc2, hits give low values 0.971 | S. cerevisiae deletion strains, locus YLR370C, strain arc18, hits give low values 0.989 | S. cerevisiae deletion strains, locus YLR371W, strain rom2, hits give low values 0.96 | S. cerevisiae deletion strains, locus YLR384C, strain iki3, hits give low values 0.983 | S. cerevisiae deletion strains, locus YLR418C, strain cdc73, hits give low values 0.983 | S. cerevisiae deletion strains, locus YML016C, strain PPZ1, hits give low values 0.986 | S. cerevisiae deletion strains, locus YML032C, strain rad52, hits give low values 0.974 | S. cerevisiae deletion strains, locus YML120C, strain ndi1, hits give low values 0.999 | S. cerevisiae deletion strains, locus YML124C, strain tub3, hits give low values 0.972 | S. cerevisiae deletion strains, locus YMR058W, strain fet3, hits give low values 1.01 | S. cerevisiae deletion strains, locus YMR078C, strain ctf18, hits give low values 0.954 | S. cerevisiae deletion strains, locus YMR125W, strain sto1, hits give low values 1.01 | S. cerevisiae deletion strains, locus YMR129W, hits give low values 0.99 | S. cerevisiae deletion strains, locus YMR205C, strain PFK2, hits give low values 0.998 | S. cerevisiae deletion strains, locus YMR223W, strain ubp8, hits give low values 0.987 | S. cerevisiae deletion strains, locus YMR231W, strain pep5, hits give low values 0.992 | S. cerevisiae deletion strains, locus YMR263W, strain SAP30, hits give low values 0.953 | S. cerevisiae deletion strains, locus YMR307W, strain GAS1, hits give low values 0.948 | S. cerevisiae deletion strains, locus YNL067W, strain RPL9B, hits give low values 0.996 | S. cerevisiae deletion strains, locus YNL071W, strain lat1, hits give low values 0.98 | S. cerevisiae deletion strains, locus YNL128W, strain TEP1, hits give low values 0.987 | S. cerevisiae deletion strains, locus YNL153C, strain GIM3, hits give low values 0.993 | S. cerevisiae deletion strains, locus YNL183C, strain NPR1, hits give low values 0.925 | S. cerevisiae deletion strains, locus YNL209W, strain ssb2, hits give low values 0.983 | S. cerevisiae deletion strains, locus YNL233W, strain BNI4, hits give low values 0.981 | S. cerevisiae deletion strains, locus YNL248C, strain rpa49, hits give low values 0.985 | S. cerevisiae deletion strains, locus YNL250W, strain rad50, hits give low values 0.956 | S. cerevisiae deletion strains, locus YNL271C, strain bni1, hits give low values 0.963 | S. cerevisiae deletion strains, locus YNL298W, strain CLA4, hits give low values 0.972 | S. cerevisiae deletion strains, locus YNL307C, strain MCK1, hits give low values 0.975 | S. cerevisiae deletion strains, locus YNL322C, strain KRE1 (second series), hits give low values 0.968 | S. cerevisiae deletion strains, locus YNL322C, strain KRE1, hits give low values 0.997 | S. cerevisiae deletion strains, locus YNR049C, strain mso1, hits give low values 1 | S. cerevisiae deletion strains, locus YNR052C, strain pop2, hits give low values 0.97 | S. cerevisiae deletion strains, locus YOL006C, strain TOP1, hits give low values 0.965 | S. cerevisiae deletion strains, locus YOL012C, strain htz1 1.01 | S. cerevisiae deletion strains, locus YOL147C, strain pex11, hits give low values 0.981 | S. cerevisiae deletion strains, locus YOR001W, strain rrp6, hits give low values 1.01 | S. cerevisiae deletion strains, locus YOR061W, strain CKA2, hits give low values 0.986 | S. cerevisiae deletion strains, locus YOR069W, strain VPS5, hits give low values 0.981 | S. cerevisiae deletion strains, locus YOR070C, strain gyp1, hits give low values 0.998 | S. cerevisiae deletion strains, locus YOR080W, strain dia2, hits give low values 0.986 | S. cerevisiae deletion strains, locus YOR083W, strain WHI5, hits give low values 0.933 | S. cerevisiae deletion strains, locus YOR106W, strain vam3, hits give low values 0.977 | S. cerevisiae deletion strains, locus YOR136W, strain idh2, hits give low values 0.967 | S. cerevisiae deletion strains, locus YOR144C, strain elg1, hits give low values 0.958 | S. cerevisiae deletion strains, locus YOR184W, strain ser1, hits give low values 0.966 | S. cerevisiae deletion strains, locus YOR231W, strain MKK1, hits give low values 0.978 | S. cerevisiae deletion strains, locus YOR265W, strain rbl2, hits give low values 0.988 | S. cerevisiae deletion strains, locus YOR270C, strain vph1, hits give low values 0.981 | S. cerevisiae deletion strains, locus YOR290C, strain snf2, hits give low values 0.987 | S. cerevisiae deletion strains, locus YOR316C, strain cot1, hits give low values 0.972 | S. cerevisiae deletion strains, locus YPL051W, strain arl3, hits give low values 0.988 | S. cerevisiae deletion strains, locus YPL055C, strain LGE1, hits give low values 1 | S. cerevisiae deletion strains, locus YPL078C, strain atp4, hits give low values 0.988 | S. cerevisiae deletion strains, locus YPL106C, strain sse1, hits give low values 0.958 | S. cerevisiae deletion strains, locus YPL240C, strain hsp82, hits give low values 1.02 | S. cerevisiae deletion strains, locus YPL241C, strain CIN2, hits give low values 0.993 | S. cerevisiae deletion strains, locus YPL256C, strain CLN2, hits give low values 0.972 | S. cerevisiae deletion strains, locus YPR119W, strain clb2, hits give low values 0.974 | S. cerevisiae deletion strains, locus YPR141C, strain kar3, hits give low values 0.952 | S. cerevisiae deletion strains, locus YPR163C, strain tif3, hits give low values 0.965 | S. cerevisiae deletion strains, locus YPR167C, strain met16, hits give low values 0.965 | S. cerevisiae deletion strains, strain wtn01, hits give low values 0.982 | S. cerevisiae strains, strain wild type, hits give low values 0.993
